# Assay results published in paper PMC7862700, “An all-to-all approach to the identification of sequence-specific readers for epigenetic DNA modifications on cytosine”.
# Assays:
# Test in all cases: DAPPL (digital affinity profiling via proximity ligation, sequencing); 10 mM Tris-HCl pH 7.5, 50 mM NaCl, 1 mM DTT, 4% glycerol, room temperature, 30 min; GST-TFs on glutathione beads, 16-mer random dsDNA library, 0.1% formaldehyde crosslink after washing; high values mean tight binding
# Settings in all cases: protein: recombinant; tags: N-terminal GST; dsDNA, one strand shown
# [1] = molecular target: T1, ELK1 (Homo sapiens, UniProt P19419 1-428)
# T1 sequence: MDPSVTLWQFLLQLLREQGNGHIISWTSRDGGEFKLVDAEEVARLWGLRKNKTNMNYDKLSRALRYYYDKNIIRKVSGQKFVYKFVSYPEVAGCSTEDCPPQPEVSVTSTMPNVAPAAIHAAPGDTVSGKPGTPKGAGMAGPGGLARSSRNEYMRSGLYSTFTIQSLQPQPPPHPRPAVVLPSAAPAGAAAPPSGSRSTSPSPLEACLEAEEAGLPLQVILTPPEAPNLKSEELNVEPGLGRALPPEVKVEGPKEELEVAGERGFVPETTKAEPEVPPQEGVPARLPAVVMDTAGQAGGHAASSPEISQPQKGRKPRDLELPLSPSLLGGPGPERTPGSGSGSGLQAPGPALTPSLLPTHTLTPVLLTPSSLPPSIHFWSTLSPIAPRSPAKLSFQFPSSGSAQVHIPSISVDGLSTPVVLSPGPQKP
# How it was run: (§1)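 GST fusions of human transcription factors were expressed in yeast and captured with glutathione beads. Once given DNA barcodes and pooled alongside a tag-only sample, they were incubated for 30 min at room temperature with 200 nmole of a random double-stranded 16-mer DNA library in Tris/NaCl/DTT/glycerol buffer, then washed, crosslinked (0.1% formaldehyde), proximity-ligated, PCR-amplified and sequenced on an Illumina NextSeq500. The binding signal of each hexamer is its read frequency for a factor divided by its frequency for the tag-only sample.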
# [2] = molecular target: T2, GABPA (Homo sapiens, UniProt Q06546 1-454)
# T2 sequence: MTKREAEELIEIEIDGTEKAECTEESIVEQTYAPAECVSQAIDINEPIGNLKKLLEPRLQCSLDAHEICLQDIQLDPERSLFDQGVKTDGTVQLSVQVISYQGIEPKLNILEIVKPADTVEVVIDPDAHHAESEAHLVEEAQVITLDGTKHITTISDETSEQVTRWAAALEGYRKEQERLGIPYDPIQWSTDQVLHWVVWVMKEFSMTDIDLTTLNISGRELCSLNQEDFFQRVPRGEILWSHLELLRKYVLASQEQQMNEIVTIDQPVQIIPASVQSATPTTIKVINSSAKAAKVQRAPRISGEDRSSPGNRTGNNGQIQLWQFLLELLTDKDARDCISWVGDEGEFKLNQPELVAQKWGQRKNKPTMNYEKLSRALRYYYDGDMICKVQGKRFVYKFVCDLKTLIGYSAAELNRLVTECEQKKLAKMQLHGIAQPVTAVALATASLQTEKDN
# How it was run: as §1
# [3] = molecular target: ELF1 (Homo sapiens, UniProt P32519 1-619)
# ELF1, sequence (P32519 whole entry): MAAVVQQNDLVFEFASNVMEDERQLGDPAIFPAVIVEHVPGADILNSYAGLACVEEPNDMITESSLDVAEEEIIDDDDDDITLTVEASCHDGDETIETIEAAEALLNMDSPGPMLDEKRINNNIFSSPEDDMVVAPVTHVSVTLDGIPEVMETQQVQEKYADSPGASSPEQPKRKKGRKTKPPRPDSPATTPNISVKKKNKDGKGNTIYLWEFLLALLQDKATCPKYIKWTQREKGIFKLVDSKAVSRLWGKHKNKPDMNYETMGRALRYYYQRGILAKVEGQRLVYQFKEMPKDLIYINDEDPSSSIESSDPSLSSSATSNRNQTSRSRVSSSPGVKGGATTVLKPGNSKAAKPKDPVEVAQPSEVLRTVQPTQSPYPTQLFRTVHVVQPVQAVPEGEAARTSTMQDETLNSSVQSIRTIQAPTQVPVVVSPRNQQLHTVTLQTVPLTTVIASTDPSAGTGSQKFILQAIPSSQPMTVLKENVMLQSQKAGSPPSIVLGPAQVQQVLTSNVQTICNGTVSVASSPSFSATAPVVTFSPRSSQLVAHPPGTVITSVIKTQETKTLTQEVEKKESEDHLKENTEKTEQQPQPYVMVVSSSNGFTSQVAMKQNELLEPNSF
# How it was run: as §1
# [4] = molecular target: T3, EHF (Homo sapiens, UniProt Q9NZC4 1-300)
# T3 sequence: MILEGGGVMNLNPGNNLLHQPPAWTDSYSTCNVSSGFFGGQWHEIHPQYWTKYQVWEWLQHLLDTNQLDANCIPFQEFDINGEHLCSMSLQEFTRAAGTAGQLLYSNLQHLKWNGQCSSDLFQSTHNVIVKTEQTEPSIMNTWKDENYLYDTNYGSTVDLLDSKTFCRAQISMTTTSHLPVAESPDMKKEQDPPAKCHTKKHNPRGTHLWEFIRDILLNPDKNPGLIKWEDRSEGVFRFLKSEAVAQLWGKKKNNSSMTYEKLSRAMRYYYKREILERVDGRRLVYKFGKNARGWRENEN
# How it was run: as §1
# [5] = molecular target: SPIB (Homo sapiens, UniProt Q01892 1-262)
# SPIB, sequence (Q01892 whole entry): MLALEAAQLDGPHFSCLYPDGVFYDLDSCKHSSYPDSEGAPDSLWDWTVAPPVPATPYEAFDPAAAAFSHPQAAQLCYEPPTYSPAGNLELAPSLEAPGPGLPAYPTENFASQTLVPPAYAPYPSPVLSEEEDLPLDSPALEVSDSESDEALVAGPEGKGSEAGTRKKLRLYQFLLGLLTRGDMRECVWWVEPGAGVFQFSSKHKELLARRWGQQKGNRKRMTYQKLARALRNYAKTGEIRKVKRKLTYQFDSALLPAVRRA
# How it was run: as §1
# [6] = molecular target: T4, FEV (Homo sapiens, UniProt Q99581 1-238)
# T4 sequence: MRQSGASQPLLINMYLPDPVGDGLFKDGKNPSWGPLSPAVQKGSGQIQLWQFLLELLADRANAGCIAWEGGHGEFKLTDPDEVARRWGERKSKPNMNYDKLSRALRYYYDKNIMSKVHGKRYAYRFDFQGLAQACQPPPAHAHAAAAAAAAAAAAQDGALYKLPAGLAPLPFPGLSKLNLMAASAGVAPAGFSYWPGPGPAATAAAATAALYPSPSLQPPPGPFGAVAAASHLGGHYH
# How it was run: as §1
# [7] = molecular target: ETV5 (Homo sapiens, UniProt P41161 1-510)
# ETV5, sequence (P41161 whole entry): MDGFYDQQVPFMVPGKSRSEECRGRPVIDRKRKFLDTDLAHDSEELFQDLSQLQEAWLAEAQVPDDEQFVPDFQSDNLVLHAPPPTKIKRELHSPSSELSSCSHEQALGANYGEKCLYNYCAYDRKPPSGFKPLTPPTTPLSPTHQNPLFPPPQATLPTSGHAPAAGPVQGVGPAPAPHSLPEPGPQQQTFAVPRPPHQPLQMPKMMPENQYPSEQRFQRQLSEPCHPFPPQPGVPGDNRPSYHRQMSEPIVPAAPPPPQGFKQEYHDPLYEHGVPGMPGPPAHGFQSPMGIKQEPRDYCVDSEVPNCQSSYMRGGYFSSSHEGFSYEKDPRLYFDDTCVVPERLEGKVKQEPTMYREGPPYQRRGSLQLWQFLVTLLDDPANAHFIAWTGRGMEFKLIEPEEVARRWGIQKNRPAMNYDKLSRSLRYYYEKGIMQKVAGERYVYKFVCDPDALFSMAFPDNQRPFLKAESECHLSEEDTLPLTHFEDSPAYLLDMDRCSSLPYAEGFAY
# How it was run: as §1
# [8] = molecular target: ELF4 (Homo sapiens, UniProt Q99607 1-663)
# ELF4, sequence (Q99607 whole entry): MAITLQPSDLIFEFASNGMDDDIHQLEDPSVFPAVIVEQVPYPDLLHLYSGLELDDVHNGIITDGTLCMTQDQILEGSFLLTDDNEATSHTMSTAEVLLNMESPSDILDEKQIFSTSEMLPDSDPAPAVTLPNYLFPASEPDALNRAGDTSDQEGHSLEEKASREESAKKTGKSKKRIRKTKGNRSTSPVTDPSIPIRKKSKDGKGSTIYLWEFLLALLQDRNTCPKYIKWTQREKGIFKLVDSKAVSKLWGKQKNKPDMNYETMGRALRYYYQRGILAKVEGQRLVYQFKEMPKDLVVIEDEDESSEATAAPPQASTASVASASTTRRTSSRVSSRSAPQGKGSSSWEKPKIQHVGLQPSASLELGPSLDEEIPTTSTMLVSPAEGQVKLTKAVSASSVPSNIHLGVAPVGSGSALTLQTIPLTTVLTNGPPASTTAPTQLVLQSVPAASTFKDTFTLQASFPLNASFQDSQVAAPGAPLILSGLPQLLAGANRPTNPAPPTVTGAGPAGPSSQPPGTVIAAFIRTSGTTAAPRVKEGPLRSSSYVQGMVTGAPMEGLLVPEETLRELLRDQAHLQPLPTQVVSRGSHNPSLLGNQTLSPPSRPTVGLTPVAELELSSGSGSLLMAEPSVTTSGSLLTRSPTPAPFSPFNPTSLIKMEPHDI
# How it was run: as §1
# [9] = molecular target: T5, ELK4 (Homo sapiens, UniProt P28324-2 1-405)
# T5 sequence: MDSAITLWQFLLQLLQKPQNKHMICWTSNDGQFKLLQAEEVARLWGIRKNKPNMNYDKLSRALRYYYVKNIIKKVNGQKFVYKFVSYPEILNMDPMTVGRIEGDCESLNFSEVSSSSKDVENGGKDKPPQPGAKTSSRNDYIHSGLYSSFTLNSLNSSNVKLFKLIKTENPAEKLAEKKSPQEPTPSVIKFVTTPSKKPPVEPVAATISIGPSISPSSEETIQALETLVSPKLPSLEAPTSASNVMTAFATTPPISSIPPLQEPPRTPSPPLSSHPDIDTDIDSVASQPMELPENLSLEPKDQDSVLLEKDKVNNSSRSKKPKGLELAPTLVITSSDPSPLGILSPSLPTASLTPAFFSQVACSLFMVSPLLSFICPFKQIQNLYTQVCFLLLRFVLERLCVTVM
# How it was run: as §1
sequence,measurement,setting,value
CATTAA,binding signal,[1],"1 fold enrichment (6-mer frequency, TF over GST control)"
same,binding signal,[2],"1.12 fold enrichment (6-mer frequency, TF over GST control)"
same,binding signal,[3],"1.07 fold enrichment (6-mer frequency, TF over GST control)"
same,binding signal,[4],"1.01 fold enrichment (6-mer frequency, TF over GST control)"
same,binding signal,[5],"1.04 fold enrichment (6-mer frequency, TF over GST control)"
same,binding signal,[6],"1.01 fold enrichment (6-mer frequency, TF over GST control)"
same,binding signal,[7],"1.07 fold enrichment (6-mer frequency, TF over GST control)"
same,binding signal,[8],"1.07 fold enrichment (6-mer frequency, TF over GST control)"
same,binding signal,[9],"1.02 fold enrichment (6-mer frequency, TF over GST control)"
